Source: PubChem BioAssay AID1159580 (chemical genetic matrix, 2015)
In all, about 5,500 compounds went through this assay and about 2,000 (36%) were called active. Not shown: some 18% with an inconclusive outcome. The list shows a part of the results. A number with no mark means an inactive call. Rule as the data show it: active = normalized growth mostly below about 0.91 (no sharp cut-off); inconclusive = no clear call, values can overlap the other calls; inactive = mostly above about 0.92.

Experiment: chemical genetic growth profiling, strain panel (AID 1159580);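 also: tested at 20 µM; growth read once vehicle control cultures reached saturation at 30 °C; 1 = growth at the plate median or of vehicle wells; lower values mean less growth of the strain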
Conditions: S. cerevisiae deletion strains, growth OD

Compound: NCCCP(=O)(O)O
- normalized growth (locus YAL040C, strain CLN3, hits give low values): 1.04
- normalized growth (locus YCL061C, strain MRC1 (second series), hits give low values): 0.998
- normalized growth (locus YDR150W, strain NUM1, hits give low values): 1.01
- normalized growth (locus YDR363W, strain ESC2, hits give low values): 0.956
- normalized growth (locus YER002W, strain NOP16, hits give low values): 0.981
- normalized growth (locus YGR229C, strain SMI1, hits give low values): 0.984
- normalized growth (locus YNL175C, strain NOP13, hits give low values): 0.978
- normalized growth (locus YNL197C, strain WHI3, hits give low values): 0.979
- normalized growth (locus YNL224C, strain SQS1, hits give low values): 1
- normalized growth (locus YOR083W, strain WHI5 (second series), hits give low values): 0.98
- normalized growth (locus YPL055C, strain LGE1, hits give low values): 1.02
- normalized growth (locus YPL241C, strain CIN2, hits give low values): 0.995

Compound: NCCCC(O)(P(=O)(O)O)P(=O)(O)O
- normalized growth (locus YAL021C, strain ccr4, hits give low values): 0.993
- normalized growth (locus YAL026C, strain drs2, hits give low values): 0.983
- normalized growth (locus YAL030W, strain snc1, hits give low values): 0.993
- normalized growth (locus YBL061C, strain skt5, hits give low values): 0.978
- normalized growth (locus YBR009C, strain hhf1, hits give low values): 0.988
- normalized growth (locus YBR023C, strain chs3, hits give low values): 0.992
- normalized growth (locus YBR171W, strain sec66, hits give low values): 0.953
- normalized growth (locus YBR231C, strain swc5, hits give low values): 0.977
- normalized growth (locus YBR279W, strain paf1, hits give low values): 0.981
- normalized growth (locus YCL011C, strain gbp2, hits give low values): 0.997
- normalized growth (locus YCL016C, strain dcc1, hits give low values): 0.984
- normalized growth (locus YCL061C, strain MRC1, hits give low values): 0.976
- normalized growth (locus YCL069W, strain vba3, hits give low values): 0.991
- normalized growth (locus YCR088W, strain abp1, hits give low values): 0.972
- normalized growth (locus YDL005C, strain med2, hits give low values): 0.99
- normalized growth (locus YDL040C, strain nat1, hits give low values): 0.989
- normalized growth (locus YDR001C, strain nth1, hits give low values): 0.983
- normalized growth (locus YDR069C, strain doa4, hits give low values): 1
- normalized growth (locus YDR137W, strain rgp1, hits give low values): 1
- normalized growth (locus YDR159W, strain sac3, hits give low values): 1
- normalized growth (locus YDR195W, strain ref2): 0.943
- normalized growth (locus YDR297W, strain sur2, hits give low values): 0.991
- normalized growth (locus YDR334W, strain swr1, hits give low values): 0.967
- normalized growth (locus YDR335W, strain msn5, hits give low values): 0.99
- normalized growth (locus YDR392W, strain spt3, hits give low values): 0.964
- normalized growth (locus YEL003W, strain gim4, hits give low values): 0.989
- normalized growth (locus YEL037C, strain rad23, hits give low values): 0.978
- normalized growth (locus YEL061C, strain CIN8 (second series), hits give low values): 0.973
- normalized growth (locus YER015W, strain faa2, hits give low values): 0.987
- normalized growth (locus YER016W, strain bim1, hits give low values): 0.984
- normalized growth (locus YER111C, strain swi4, hits give low values): 0.978
- normalized growth (locus YER155C, strain BEM2 (second series), hits give low values): 0.968
- normalized growth (locus YFR010W, strain ubp6, hits give low values): 0.968
- normalized growth (locus YGL167C, strain pmr1, hits give low values): 0.98
- normalized growth (locus YGL173C, strain kem1, hits give low values): 0.959
- normalized growth (locus YGL227W, strain vid30, hits give low values): 0.97
- normalized growth (locus YGL240W, strain doc1, hits give low values): 0.995
- normalized growth (locus YGL253W, strain hxk2, hits give low values): 0.977
- normalized growth (locus YHR013C, strain ard1, hits give low values): 0.97
- normalized growth (locus YHR027C, strain rpn1, hits give low values): 0.983
- normalized growth (locus YHR030C, strain SLT2, hits give low values): 0.979
- normalized growth (locus YHR079C, strain IRE1, hits give low values): 0.968
- normalized growth (locus YHR142W, strain chs7, hits give low values): 0.972
- normalized growth (locus YJL092W, strain hpr5, hits give low values): 0.972
- normalized growth (locus YJL095W, strain BCK1 (second series), hits give low values): 0.985
- normalized growth (locus YJL095W, strain BCK1, hits give low values): 1
- normalized growth (locus YJL115W, strain asf1, hits give low values): 0.976
- normalized growth (locus YJL129C, strain trk1, hits give low values): 0.964
- normalized growth (locus YJL154C, strain vps35, hits give low values): 0.974
- normalized growth (locus YJL164C, strain tpk1, hits give low values): 0.996
- normalized growth (locus YJL166W, strain qcr8, hits give low values): 1
- normalized growth (locus YJL187C, strain SWE1, hits give low values): 0.991
- normalized growth (locus YJR066W, strain TOR1, hits give low values): 0.952
- normalized growth (locus YKL160W, strain elf1, hits give low values): 0.99
- normalized growth (locus YKR026C, strain gcn3, hits give low values): 0.98
- normalized growth (locus YKR091W, strain srl3, hits give low values): 0.981
- normalized growth (locus YLL001W, strain dnm1, hits give low values): 0.987
- normalized growth (locus YLL026W, hits give low values): 0.995
- normalized growth (locus YLL041C, strain sdh2, hits give low values): 1.01
- normalized growth (locus YLR027C, strain aat2, hits give low values): 1
- normalized growth (locus YLR113W, strain HOG1, hits give low values): 1
- normalized growth (locus YLR221C, strain rsa3, hits give low values): 0.99
- normalized growth (locus YLR258W, strain gsy2, hits give low values): 0.998
- normalized growth (locus YLR262C, strain YPT6 (second series), hits give low values): 0.973
- normalized growth (locus YLR320W, strain mms22, hits give low values): 0.987
- normalized growth (locus YLR342W, strain FKS1, hits give low values): 0.978
- normalized growth (locus YLR357W, strain rsc2, hits give low values): 0.975
- normalized growth (locus YLR370C, strain arc18, hits give low values): 0.976
- normalized growth (locus YLR384C, strain iki3, hits give low values): 0.978
- normalized growth (locus YML120C, strain ndi1, hits give low values): 0.989
- normalized growth (locus YMR058W, strain fet3, hits give low values): 0.977
- normalized growth (locus YMR125W, strain sto1, hits give low values): 0.978
- normalized growth (locus YMR129W, hits give low values): 0.99
- normalized growth (locus YMR205C, strain PFK2, hits give low values): 0.996
- normalized growth (locus YMR231W, strain pep5, hits give low values): 0.962
- normalized growth (locus YNL071W, strain lat1, hits give low values): 0.985
- normalized growth (locus YNL183C, strain NPR1, hits give low values): 0.978
- normalized growth (locus YNL209W, strain ssb2, hits give low values): 0.982
- normalized growth (locus YNL248C, strain rpa49, hits give low values): 0.985
- normalized growth (locus YNL322C, strain KRE1 (second series), hits give low values): 0.98
- normalized growth (locus YNR049C, strain mso1, hits give low values): 0.987
- normalized growth (locus YOR001W, strain rrp6, hits give low values): 0.983
- normalized growth (locus YOR070C, strain gyp1, hits give low values): 0.972
- normalized growth (locus YOR080W, strain dia2, hits give low values): 0.979
- normalized growth (locus YOR083W, strain WHI5, hits give low values): 0.99
- normalized growth (locus YOR106W, strain vam3, hits give low values): 0.956
- normalized growth (locus YOR231W, strain MKK1, hits give low values): 0.989
- normalized growth (locus YOR265W, strain rbl2, hits give low values): 0.995
- normalized growth (locus YOR270C, strain vph1, hits give low values): 0.965
- normalized growth (locus YOR290C, strain snf2, hits give low values): 0.98
- normalized growth (locus YPL051W, strain arl3, hits give low values): 0.899 (active)
- normalized growth (locus YPL078C, strain atp4, hits give low values): 0.976
- normalized growth (locus YPL106C, strain sse1, hits give low values): 0.983
- normalized growth (locus YPL240C, strain hsp82, hits give low values): 0.992
- normalized growth (locus YPL256C, strain CLN2, hits give low values): 0.973
